Our source for the activity, negative = inhibition, redox activity (% of DA3003) and Potency values is PubChem BioAssay (NCATS).

Assay [1] deals with Nanoluciferase (engineered Oplophorus gracilirostris luciferase). As to the kind of experiment: Primary Nanoluciferase (NLuc) qHTS assay for identification of artifact compounds. (AID 1845222).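 For activity, negative = inhibition: NLuc secreted into diluted conditioned medium of S16 cells; series mostly up to about 54 µM; 0% = DMSO and -100% = no enzyme.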 Note: potency is the fitted concentration of half-maximal effect. A digest of the protocol: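 NLuc from S16 cell medium (1:55) plus test compounds, 15 min, room temperature. Luminescence after Nano-Glo (1:100) addition, 5 min.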
The nature of assay [2]: Primary redox qHTS assay for identification of artifact compounds. (AID 1845223).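 Note: 0% = DMSO and 100% = reference compound.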 The procedure, abridged:
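Redox-cycling detection via DTT (250 uM final) oxidation coupled to Amplex Red (25 uM)/HRP (250 mU/mL) in HBSS. 15 min preincubation plus 30 min after DTT, room temperature. Ex/Em 525/598 nm; 4-parameter Hill fit against DMSO and 10 uM DA3003.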
In general terms: In qHTS, concentration-response curves come from the screen itself.

Structures are written as SMILES. Unmarked numbers belong to inactive results. Inconclusive results are not listed. The source made the active and inactive calls. Calls come from the whole dose curve; as a rule, active = well fitted curve in the direction sought with a large enough effect; inconclusive = small, poorly fitted or top-dose-only effect, or another doubt; inactive = no such curve, though single readings can be large; an effect the other way counts as inactive or inconclusive.

As to `COc1cc2c(c(OC)c1O)C(c1ccc(O)cc1)C1C(=O)OC3C(COC(=O)C1=C2)OC(CO)(OC1OC(COC(=O)/C=C/c2ccc(OC4OC(C)C(O)C(O)C4O)cc2)C(O)C(O)C1O)C3O` (stereo unspecified), the activity, negative = inhibition in assay [1] was -14.9% [at 11.6 µM]. For the same compound, in assay [2], the redox activity (% of DA3003) is 0.553% [at 11.5 µM].

In the case of `Cc1occc1C(=O)n1ccnc1`, the Potency entry in assay [1] and in assay [2] was “inactive” each time.

Take `Cn1c2ccc(NC(=O)c3ccccc3)cc2c(=O)n2nc(C(=O)O)cc12`: the Potency result in assay [1] and in assay [2] was “inactive” each time.

Regarding `O=C(OC[C@H]1O[C@H](O[C@]2(CO)O[C@H](CO)[C@@H](O)[C@@H]2O)[C@H](O)[C@@H](O)[C@@H]1O)c1ccc(O)cc1`, the Potency result in assay [1] and in assay [2] was “inactive” throughout.

On to `CC1=COC(OC2OC(CO)C(O)C(O)C2O)C2C(CO)CC(OC(=O)/C=C/c3ccc(O)cc3)C12` (stereo unspecified), for which the Potency entry in assay [1] and in assay [2] was “inactive” each time.

On to `CC1(C)C(=O)CCC2(C)C1C(O)C=C1COC(=O)C12O` (stereo unspecified), for which the Potency entry in assay [1] and in assay [2] was “inactive” each time.

Consider `CC1(C)O[C@H]2CC(=O)OC[C@@]23C1=C(O)C(=O)[C@]1(C)C3CC[C@@]2(C)[C@H](c3ccoc3)OC(=O)[C@H]3O[C@]321` (stereo partly specified), for which the Potency entry in assay [1] and in assay [2] was “inactive” throughout.

In the case of `COc1cnc(-c2ccc(Cn3c(CC(C)(C)C(=O)O)c(SC(C)(C)C)c4cc(OC[C@@H]5Cc6ccccc6N5C(C)=O)ccc43)cc2)nc1`, the Potency result in assay [1] and in assay [2] was “inactive” in each case.

For `Cc1cc(-c2nncc3c(C(C)(C)C)c(OCc4ncnn4C)nn23)no1`, the Potency result in assay [1] and in assay [2] was “inactive” each time.

As to `Cc1cc(CO)c(O)c(C(=O)CC2CC(=O)NC(=O)C2)c1`, the Potency entry in assay [1] and in assay [2] was “inactive” each time.

For the compound `C=C1CC23CC1CCC2C12OC(=O)C(C)(C(O)C(O)C1O)C2C3C(=O)O` (stereo unspecified), the Potency result in assay [1] and in assay [2] was “inactive” throughout.

Regarding `C=C1C[C@@]2(O)O[C@@]3(C[C@H]2C(C)C)[C@@H](C)CC[C@@H]13`, the Potency entry in assay [1] and in assay [2] was “inactive” each time.

Consider `COC(=O)C1=CO[C@@H](O[C@@H]2O[C@H](CO)[C@@H](O)[C@H](O)[C@H]2O)[C@@H]2[C@@H](C)[C@@H](O)C(O)[C@H]12` (stereo partly specified), for which the Potency entry in assay [1] and in assay [2] was “inactive” throughout.

`CC(=O)OC1C(C)C2C(OC3OC(CO)C(O)C(O)C3O)OC=C(C(=O)O)C2C1OC(=O)c1ccccc1` (stereo unspecified): the Potency result in assay [1] and in assay [2] was “inactive” in each case.

With `COc1cc(/C=C/C(=O)OC[C@H]2O[C@@H](OC3CC(C)=C(C(=O)O)C(C)(C)C3)[C@H](O)[C@@H](O)[C@@H]2O)cc(OC)c1O` (stereo partly specified), the Potency result in assay [1] and in assay [2] was “inactive” throughout.

Turning to `C=C1C(O)CCC2(C)CC3(OC)OC(=O)C(C)=C3CC12` (stereo unspecified), the Potency entry in assay [1] and in assay [2] was “inactive” each time.

Take `COc1cccc(Cn2ncc3c4sc(S(C)=O)cc4n(C)c3c2=O)c1` (stereo unspecified): the Potency result in assay [1] and in assay [2] was “inactive” in each case.

Turning to `CSC(=O)OCC1=C[C@@H]2OC(=O)C3=CO[C@@H](O[C@@H]4O[C@H](CO)[C@@H](O)[C@H](O)[C@H]4O)[C@H]1[C@@H]32`, the Potency result in assay [1] and in assay [2] was “inactive” in each case.

For the compound `CC1=C2C(=O)C=C(CO[C@@H]3O[C@H](CO)[C@@H](O)[C@H](O)[C@H]3O)[C@@H]2[C@H]2OC(=O)[C@H](C)[C@@H]2CC1`, the Potency entry in assay [1] and in assay [2] was “inactive” in each case.

`C=C1CC[C@H]2[C@@](C)(CCC(O)[C@@]2(C)CO)[C@@H]1/C=C/C(=C\C(=O)O)C(=O)O` (stereo partly specified): the Potency entry in assay [1] and in assay [2] was “inactive” throughout.

On to `CC(O)C/C=C/C=C/C(=O)OC1C=C2COC(=O)C2(O)C2(C)CCCC(C)(C)C12` (stereo unspecified), for which the Potency entry in assay [1] and in assay [2] was “inactive” throughout.

Consider `C/C=C1/[C@H](O[C@@H]2O[C@H](CO)[C@@H](O)[C@H](O)[C@H]2O)OC=C2C(=O)O[C@@H]3C[C@@H](C(C)CO)[C@H](COC(=O)C[C@H]21)[C@H]3C` (stereo partly specified), for which the Potency entry in assay [1] and in assay [2] was “inactive” each time.

For `O=C(/C=C/c1ccc(O)c(O)c1)OC[C@H]1O[C@@H](OC2CCCCC2O)[C@H](O)[C@@H](O)[C@@H]1O` (stereo partly specified), the Potency result in assay [1] and in assay [2] was “inactive” throughout.

For the compound `NCCCCN(Cc1nc2ccccc2[nH]1)[C@H]1CCCc2cccnc21`, the Potency entry in assay [1] and in assay [2] was “inactive” in each case.

On to `C[C@@H]1CC2OC(=O)C3=C2C(CCC3O)[C@@]12C[C@@H](c1ccoc1)OC2=O` (stereo partly specified), for which the Potency result in assay [1] and in assay [2] was “inactive” in each case.

Regarding `O=C(Cc1ccc(Cl)cc1)Nc1cnccc1C(=O)O`, in assay [1], the Potency is 9.53 µM (active). Moreover, in assay [2], the Potency result was “inactive”.

With `COc1cc(Nc2nc3c(s2)CCCC3c2ccccc2)ccc1-n1cnc(C)c1` (stereo unspecified), in assay [1], the activity, negative = inhibition was 4.88% [at 11.6 µM]. Besides, the redox activity (% of DA3003) in assay [2] is -0.384% [at 11.5 µM].

With `CC1(C)CC[C@]2(C(=O)O[C@@H]3O[C@H](CO)[C@@H](O)[C@H](O)[C@H]3O)CC[C@]3(C)C(=CCC4[C@@]5(C)C[C@H](O)[C@H](O[C@@H]6OC[C@@H](O)[C@H](O)[C@H]6O)[C@@](C)(CO)C5CC[C@]43C)C2C1` (stereo partly specified), the activity, negative = inhibition in assay [1] was 3.66% [at 11.6 µM]. Further, in assay [2], the redox activity (% of DA3003) is 17.7% [at 11.5 µM].
